# POLK inh: DNA polymerase kappa (human) inhibition. purified Pol kappa, fluorescent DNA synthesis assay, 10 min. Potency, µM (top dose mostly 107 µM), without a hit: at the top dose activity, negative = inhibition, hits mostly inhibitors. 400,000 compounds, 0.53% hits; further: on the % scale 0 is the no-effect control and ±100 the full control effect
#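 Enzyme at 10 nM met test compounds for 15 min at room temperature. Substrate addition (50 nM final) began the reaction, which was monitored by fluorescence at 0 and 10 min.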
# POLB inh: DNA polymerase beta (human) inhibition. 340,000 compounds, 1.3% hits. Pol beta primer extension/strand displacement, fluorescence kinetic. Potency, µM (doses to about 114 µM), for the others: top-dose activity change, negative = inhibition, hits mostly inhibitors. P06746; further: on the % scale 0 is the no-effect control and ±100 the full control effect
#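 10 nM enzyme + cpd, 15 min RT; start with substrate 50 nM final; read 0 min and after 10 min RT. Corrected, normalized data; 4-parameter Hill curve fit.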
# POLH inh: inhibitors of human DNA polymerase eta; Q9Y253; recombinant Pol eta, fluorescent DNA replication assay; Potency, µM (highest dose often 114 µM), without a hit: at the top dose activity change, negative = inhibition, actives largely listed as inhibitors; 390,000 compounds, 1.2% hits; AID 588591; further: on the % scale 0 is the no-effect control and ±100 the full control effect
#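 Fluorescent replication assay: 50 nM final substrate added after a 15 min room-temperature compound preincubation with 10 nM enzyme. Signal taken at 0 min and again at 10 min.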
# WRN inhibitor: inhibitors of human WRN helicase; Q14191; WRN helicase unwinding, fluorescent forked duplex, kinetic; Potency, µM (doses to about 114 µM), inactives show top-dose activity change, negative = inhibition, usual class: inhibitors; 360,000 compounds, 0.46% hits; AID 651768; further: on the % scale 0 is the no-effect control and ±100 the full control effect; nearly all actives have a fitted effect of over 55% in size
#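 Kinetic fluorescence helicase assay: unwinding of a quenched forked DNA duplex (100 nM final) with 2 mM ATP final raises red fluorescence (525/598 nm). Compounds sat 15 min at room temperature with 20 nM WRN beforehand.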
# FEN1 inh: inhibitors of human flap endonuclease 1; 390,000 compounds, 0.35% hits; P39748; Potency, µM (top dose mostly 114 µM), inactives show top-dose activity change, negative = inhibition, actives largely listed as inhibitors; Recombinant FEN1 flap cleavage, fluorescence, 15 min; further: on the % scale 0 is the no-effect control and ±100 the full control effect; nearly all actives have a fitted effect of over 65% in size
#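 Quantitative HTS format: each compound was titrated, incubated with 10 nM nuclease for 15 min at room temperature, then challenged with flap substrate at 50 nM final. Signal change over 15 min gave concentration–effect curves.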
# POLI inh: blocks human DNA polymerase iota activity. Potency, µM (highest dose often 115 µM), inactives show top-dose activity, negative = inhibition, actives largely listed as inhibitors. AID 588590. Q9UNA4. 390,000 compounds, 1% hits. Pol iota fluorescent replication assay, 10 min
#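 Fluorescent replication assay read twice, at 0 min and 10 min after adding 50 nM (final) substrate. Enzyme (10 nM) and compounds were first incubated 15 min at room temperature; enzyme-free buffer wells were negative controls.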
# * hit, by the source's call; ? = inconclusive; · = not tested or not shown; ! = repeats disagree; [ ] = remark or other dose. Only some compounds are listed: those with a hit (about 2.4% of all), similar ones and a draw of the others. The call rests on the fitted dose curve; in most records, active means well fitted curve in the direction sought with a large enough effect; inconclusive means small, poorly fitted or top-dose-only effect, or another doubt; inactive means no such curve, though single readings can be large; an effect the other way counts as inactive or inconclusive. Potency means the concentration at half of the fitted maximal effect.
SMILES,POLK inh,POLB inh,POLH inh,WRN inhibitor,FEN1 inh,POLI inh
O=c1c2ccccc2oc2ccc(NCCCn3ccnc3)cc12,-1.6%,34.2%,-12.4%,-10.5%,?,-7.8%
O=C(c1cccc(S(=O)(=O)NCc2ccccc2)c1)N1CCN(c2ccccc2Cl)CC1,-7.8%,·,-17.2%,-3.8%,-16.9%,89.1µM*
Cc1cc(C)cc(NC(=O)Cn2nnc(C(=O)NCCc3ccccc3)c2N)c1,-24.0%,?,-12.8%,-8.5%[11.6 µM],-10.8%,?
O=C(Nc1ccc(S(=O)(=O)Nc2ncccn2)cc1)c1ccccc1,-6.9%,29.3%,-13.3%,10.8%,6.7%,-13.8%
CCC(CN(C)C)Oc1cc(NCc2ccccc2)c2ncn(C(C)C)c2c1 (configuration not stated),-12.0%,·,-17.1%,3.2%,?,14.1µM*
COC(=O)c1sc(-c2ccccc2)cc1NC(=O)Nc1ccc(F)cc1,?,1.1%,-5.6%,·,89.1µM*,?
O=C(/C=C/c1ccccc1)NCc1ccc2c(c1)OCO2,-10.1%,11.3%,-18.6%,1.8%,2.7%,9.1%
N[C@H](CSC(c1ccccc1)(c1ccccc1)c1ccccc1)C(=O)O,-14.8%[60.1 µM],·,·,·,·,·
COc1ccc(/C=N/Nc2cc(C)nc3c(C)cccc23)cc1,-17.7%,25.1µM*,?,?,17.8µM*,-13.4%
O=C(O)c1c2c(nc3ccc(Cl)cc13)CCC2,-25.4%,15.8µM*,?,-3.0%[11.6 µM],-10.7%,20.0%
NC(C(=O)O)c1cc(O)cc(O)c1 (configuration not stated),9.6%[19.4 µM],·,·,·,·,·
Cc1ccc2oc(-c3ccc(C)c(NC(=O)COc4ccc(Cl)cc4C)c3)nc2c1,-0.9%,·,·,·,-17.9%,?
CCOC(=O)c1sc2nc(-c3ccco3)c3c(c2c1N)CC(C)(C)OC3,-14.6%,39.8µM*,?,?,3.0%,-9.5%
CCOc1c(Cl)cc(Cl)cc1CNCCSc1nnnn1C,-17.5%,-17.7%,-9.4%,·,0.2%,6.5%
CCc1ccc(NC(=O)C(C)OC(=O)c2ccc(NS(=O)(=O)c3ccc(C)c([N+](=O)[O-])c3)cc2)cc1 (configuration not stated),?,-2.5%,79.4µM*,-2.2%[11.6 µM],-12.0%,?
CCOC(=O)Cc1cc(=O)c2c(=O)n(-c3ccccc3)[nH]c2[nH]1,22.4µM*,2.2%,-11.2%,-7.5%[57.1 µM],-2.9%,22.4µM*
COc1ccc(C2=CC3=C(Br)C(=O)C(C)(OC(=O)c4ccc(Cl)nc4)C(=O)C3=CO2)cc1 (configuration not stated),?,50.1µM*,22.4µM*,?,?,10µM*
Cc1ccc(NC(=O)C(C)OC(=O)c2nc(Cl)ccc2Cl)cc1S(=O)(=O)N1CCOCC1 (configuration not stated),-29.9%,·,?,-3.6%[11.6 µM],-23.6%,?
Cc1cccc(-n2nc3c(c2NC(=O)c2ccco2)CSC3)c1C,28.2µM*,?,12.6µM*,44.7µM*,?,14.1µM*
O=C(/C=C/c1ccco1)N(Cc1ccccc1F)C1CCS(=O)(=O)C1 (configuration not stated),-22.2%,?,?,-10.8%[11.6 µM],9.9%,50.1µM*
Cn1c(SCC(=O)Nc2ccc3nc(SCC(=O)NC4CC4)sc3c2)nnc1-c1ccccc1,-6.2%,-0.6%,-6.6%,-3.5%,2.1%,?
COc1ccc(-c2cc(=O)c3c(O)c(OC)c(O[C@@H]4OC(COC5OC(C)C(O)C(O)[C@@H]5O)C(O)C(O)C4O)cc3o2)cc1 (some centres not stated),-9.7%[60.1 µM],·,·,·,·,·
Cc1ccc(-c2cc(C(=O)Nc3ccc(S(=O)(=O)Nc4nccs4)cc3)c3ccccc3n2)c(C)c1,-21.4%,0.0%[57.1 µM],35.5µM*,-34.8%,-12.6%,?
CCOc1ccccc1N(CC(=O)NCCSc1ccccc1)S(=O)(=O)c1ccccc1,-8.0%,1.5%,-11.5%,·,-20.8%,-5.4%
O=C(NO)c1ccccc1O,5.5%,8.8%,-8.7%,-0.8%,11.2%,-1.5%
SMILES,POLK inh,POLB inh,POLH inh,WRN inhibitor,FEN1 inh,POLI inh
Cc1nnn(-c2nonc2N)c1C(=O)N/N=C/c1ccccc1O,-18.1%,44.7µM*,?,-9.7%,1.1%,?
COc1cccc(/C=C2/CN(C)CC3=C2OC(N)=C(C#N)C3c2cccc(OC)c2)c1 (configuration not stated),-14.8%,3.1%,-19.9%,79.4µM*,?,-20.4%
NS(=O)(=O)c1ccc(NS(=O)(=O)c2ccc(NC(=O)c3ccc(-c4ccccc4)cc3)cc2)cc1,?,?,?,?,?,56.2µM*
O=c1cc(O)c2c(=O)n(C3CCCCC3)c3ccccc3c2o1,-23.3%,44.7µM*,?,-17.8%[57.1 µM],-4.1%,?
CSc1ccc(CNC(=O)c2cc3c(=O)n(Cc4ccco4)ccc3nc2C)cc1,74.2%,?,-4.8%,·,89.1µM*,?
CCOC(=O)N1CCN(C(=O)c2ccc3c(c2)N(Cc2ccccc2F)C(=O)c2ccccc2S3(=O)=O)CC1,-5.3%,41.1%,-7.8%,·,-12.6%,7.8%
C=C(C)CC1N(c2cccc(OC)c2)C(=O)C2C(C(=O)O)C3C=CC21O3 (configuration not stated),-2.6%,38.3%,-9.4%,-3.9%,-14.8%,-22.0%
Cc1[nH][nH]c(=O)c1C(c1c(C)[nH][nH]c1=O)c1cn(C)c2ccccc12,-7.4%,0.2%,-17.6%,-9.5%,?,2.51µM*
COCCn1c(SCC(=O)NCc2ccco2)nc2cccnc21,-20.6%,44.7µM*,?,-16.0%,-1.1%,?
COc1cc(CNc2ccc(O)cc2)cc(Br)c1OCc1ccccc1,-15.2%,-0.9%,?,-19.9%[11.6 µM],?,15.8µM*
CCc1nnc(NC(=O)CSc2nnc(C3CC3)n2C)s1,2.5%,-2.1%,-15.3%,-25.8%,2.6%,12.5%
CC(C)c1ccc(NC(=O)CN2C(=O)c3cccc4cccc2c34)cc1,2.3%[60.1 µM],-0.6%,-13.3%,·,-9.2%,19.1%
O=C(Nc1nccs1)c1ccc(S(=O)(=O)N2CCOCC2)cc1,-1.1%,10.7%,-4.0%,4.0%,79.4µM*,39.0%
CCc1cccc(NC(=O)C2CCCN(S(=O)(=O)c3cccs3)C2)c1 (configuration not stated),-28.6%,37.5%,-16.1%,-7.7%,?,79.4µM*!
Cc1ccc(C)n1-c1nnc(N2CCC(C(=O)Nc3ccccc3Br)CC2)s1,-8.1%,0.5%,·,·,10.5%,5.8%
CSCCOC(=O)c1[nH]c2c(c1C)C(=O)CC(c1ccco1)C2 (configuration not stated),31.6µM*,7.94µM*,17.8µM*,56.2µM*,?,?
Cc1cc(C)cc(C(=O)Oc2coc(CSc3nnc(NC(=O)C4CC4)s3)cc2=O)c1,-6.6%,0.1%,?,-10.9%,0.6%,?
O=C(Nc1ccc(S(=O)(=O)Nc2nccs2)cc1)c1ccc(F)cc1,-10.1%,-13.7%,-15.7%,-5.6%,-2.1%,106.1%
CN1CCN(c2ncc3nc(-c4ccccc4)c(=O)n(Cc4ccc(F)cc4)c3n2)CC1,-11.1%[60.1 µM],·,·,·,·,·

# Screens (PubChem)
